# Assay results as given in PubChem BioAssay AID2284162 (EPA ToxCast).
# Active and inactive are the calls of the source. How the source made its calls: active means hit-call score of the fitted dose curve at least 0.9, where 1 is the maximum; inactive means score below 0.9.
# Target: human Histamine Receptor H1, HRH1 (gene 3269) (UniProt P35367)
# Assay: ERF_FR_GPCR_hHRH1: Eurofins (ERF) G Protein-Coupled Receptor (GPCR) Radioligand Binding LeadHunter Assay for human Histamine Receptor H1 Antagonism, conducted at France lab site
# Experimental: ERF_FR_GPCR_hHRH1 is a biochemical, single-readout assay that uses extracted gene-proteins in a cell-free assay. Measurements were taken 1 hour after chemical dosing in a 96-well plate. See H1 Human Histamine GPCR Binding (Antagonist Radioligand) Assay, Cerep.ERF_FR_GPCR_hHRH1 is an assay component calculated from the ERF_FR_GPCR_hHRH1 assay. It is designed to measure radioligand binding using a type of binding reporter as detected by scintillation counting with radiometry technology.Data from the assay component ERF_FR_GPCR_hHRH1 was analyzed at the assay endpoint, ERF_FR_GPCR_hHRH1, in the positive analysis fitting direction relative to DMSO as the negative control and baseline of activity. Using a type of binding reporter, loss-of-signal activity can be used to understand changes in binding as they relate to gene HRH1. To generalize the intended target to other relatable targets, this assay endpoint is annotated to the gpcr intended target family, where the subfamily is histamine.
# Human cells are incubated for 60 minutes at room temprature with [3H]pyrilamine ligand (1 nM) and Pyrilamine as control inhibitor. Test Sample Requirements: Minimum for 1) Screen: 60 ul of 10 mM stock -OR- 1 mg (pre-weighed) for 10 uM final testing. 2) Dose Response: 90 ul of 10 mM stock -OR- 1 mg (pre-weighed) for a top concentration at 10 uM.
# human Histamine Receptor H1, HRH1 (gene 3269), sequence (P35367 whole entry, looked up): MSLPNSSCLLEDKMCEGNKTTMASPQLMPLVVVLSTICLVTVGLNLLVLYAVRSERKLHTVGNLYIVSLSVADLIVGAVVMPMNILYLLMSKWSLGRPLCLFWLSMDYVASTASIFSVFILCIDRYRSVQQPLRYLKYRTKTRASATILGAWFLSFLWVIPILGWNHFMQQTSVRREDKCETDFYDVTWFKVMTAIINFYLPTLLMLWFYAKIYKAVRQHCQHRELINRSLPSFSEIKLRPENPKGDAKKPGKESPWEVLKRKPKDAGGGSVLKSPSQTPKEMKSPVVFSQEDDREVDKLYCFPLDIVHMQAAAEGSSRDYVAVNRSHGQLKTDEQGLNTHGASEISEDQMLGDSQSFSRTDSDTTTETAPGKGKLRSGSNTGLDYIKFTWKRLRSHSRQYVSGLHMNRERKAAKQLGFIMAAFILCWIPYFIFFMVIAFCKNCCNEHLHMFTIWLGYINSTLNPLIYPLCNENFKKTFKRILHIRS
row,SMILES,AC50
1,O=C(/C=C/c1ccc(O)cc1)CC(=O)/C=C/c1ccc(O)cc1,1.46 µM (active)
